Measurements as given in PubChem BioAssay AID1347142 (National Center for Advancing Translational Sciences (NCATS), 2019).
Results filed as inconclusive are left out. The source made the active and inactive calls. Calls come from the whole dose curve; as a rule, active = well fitted inhibition curve with a large enough effect; inconclusive = small, poorly fitted or top-dose-only effect; inactive = no such curve, though single readings can be large or run the other way.

Molecular target: N-terminal Xaa-Pro-Lys N-methyltransferase 1 (Homo sapiens) (UniProt Q9BV86)
Sequence (Q9BV86 whole entry, looked up): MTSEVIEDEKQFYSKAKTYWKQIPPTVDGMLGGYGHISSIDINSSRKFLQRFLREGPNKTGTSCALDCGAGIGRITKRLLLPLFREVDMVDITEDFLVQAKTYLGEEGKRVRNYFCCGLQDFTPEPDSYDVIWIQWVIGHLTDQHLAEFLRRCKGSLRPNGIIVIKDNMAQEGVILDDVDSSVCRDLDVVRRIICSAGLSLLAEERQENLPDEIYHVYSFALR
Assay: qHTS Assay for Inhibitors of N-terminal methyltransferase 1 (NTMT1): ThioGlo3 Assay Confirmatory Screen, Round 1.
Settings: NTMT1 SAHH-coupled ThioGlo3 fluorescence, 30 min; series mostly up to 56.8 µM; activity change, negative = inhibition: at the top concentration
In short: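 Human NTMT1 at 125 nM was preincubated 1 min at room temperature with compounds at various concentrations or 1 uM RCC1-6 control. Substrate mix (100 uM SAM, 10 uM SAHH, 15 uM ThioGlo3) was added, and fluorescence (Ex 340/Em 450 nm) was read at start and after 30 min, normalized to background.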
Note: nearly all actives have a fitted effect of over 80% in size.
Potency is the fitted concentration of half-maximal effect.
Throughout, for activity change, negative = inhibition: 0% is about no effect.

SMILES | activity change, negative = inhibition | Potency
Nc1ncnc2c1ncn2[C@@H]1O[C@H](COP(=O)(O)OP(=O)(O)OP(=O)(O)OP(=O)(O)OC[C@@H]2O[C@H](n3cnc4c(N)ncnc43)[C@@H](O)[C@H]2O)[C@@H](O)[C@H]1O | -8.61% (inactive) | 
COc1cc2nc(N3CCCCC3)nc(NC(C)C)c2cc1OC |  | 24.1 µM (active)
CSc1nc(N)c2ncn([C@H]3O[C@H](COP(=O)(O)OP(=O)(O)O)[C@@H](O)[C@@H]3O)c2n1 | -6.87% (inactive) | 
COc1cc2c(NC3CCN(C)CC3)nc(N3CCCN(C)CC3)nc2cc1OCCCCCCN(C)C |  | 24.1 µM (active)
COc1cc2c(NC3CCN(C(C)C)CC3)nc(N3CCCN(C)CC3)nc2cc1OCCCN(C)C |  | 24.1 µM (active)
Nc1ncnc2c1ncn2[C@@H]1O[C@H](C[C@@H](N)CC[C@H](N)C(=O)O)[C@@H](O)[C@H]1O | 9.35% (inactive) | 
Nc1ncnc2c1ncn2[C@@H]1O[C@H](CO)[C@@H](O)[C@@H]1O | -9.54% (inactive) | 
COc1cc2c(NC3CCN(C)CC3)nc(N3CCCN(C)CC3)nc2cc1OCCCCCN(C)C |  | 24.1 µM (active)
Nc1ncnc2c1ncn2[C@H]1O[C@@H](CSCC[C@@H](N)C(=O)O)[C@H](O)[C@@H]1O | 1900% (inactive) | 
C[C@H](Cc1ccccc1)Nc1ncnc2c1ncn2[C@@H]1O[C@H](CO)C(O)[C@H]1O (stereo not given in full) | 19.6% (inactive) | 
COc1cc2c(NC3CCN(C(C)C)CC3)nc(N3CCCCC3)nc2cc1OCCCN1CCCCC1 |  | 21.5 µM (active)
COc1cc2nc(N3CCOCC3)nc(NC3CCN(C)CC3)c2cc1OC |  | 24.1 µM (active)
Nc1ncnc2c1ncn2C1CC(O)C(CO)O1 (stereo not given) | -15.5% (inactive) | 
Nc1nc2c(ncn2[C@@H]2O[C@H](CO)[C@@H](O)[C@H]2O)c(=O)[nH]1 | 10.9% (inactive) | 
CCN(c1cc(-c2ccc(CN3CCOCC3)cc2)cc(C(=O)NCc2c(C)cc(C)[nH]c2=O)c1C)C1CCOCC1 | -13.6% (inactive) | 
COc1cc2c(NC3CCN(C)CC3)nc(N3CCN(C)CC3)nc2cc1OCCCN(C)C |  | 24.1 µM (active)
Nc1ccnc2c1ncn2[C@@H]1O[C@H](CO)[C@@H](O)[C@H]1O |  | 2.71 µM (active)
CNC(=O)c1cnn(-c2nc(N)c3ncn([C@@H]4O[C@H](CO)[C@@H](O)[C@H]4O)c3n2)c1 | -22.6% (inactive) | 

SMILES | activity change, negative = inhibition | Potency
CSc1nc(N)c2ncn([C@@H]3O[C@H](COP(=O)(O)OP(=O)(O)OP(=O)(O)O)C(O)[C@H]3O)c2n1 (stereo not given in full) |  | 21.5 µM (active)
COc1cc2nc(N3CCCCC3)nc(NC3CC3)c2cc1OC |  | 24.1 µM (active)
CSc1nc(N)c2ncn([C@@H]3O[C@H](COP(=O)(O)OP(=O)(O)O)C(O)[C@H]3O)c2n1 (stereo not given in full) | -17.9% (inactive) | 
NC(=O)c1ccc[n+]([C@@H]2O[C@H](COP(=O)([O-])OP(=O)(O)OC[C@H]3O[C@@H](n4cnc5c(N)ncnc54)[C@H](O)[C@@H]3O)[C@@H](O)[C@H]2O)c1 | -14.9% [at 18.9 µM] (inactive) | 
COc1cc2c(NC3CCN(C(C)C)CC3)nc(N3CCCCC3)nc2cc1OCCCN1CCCC1 |  | 30.4 µM (active)
CC(C)N(CCCNC(=O)Nc1ccc(C(C)(C)C)cc1)C[C@H]1O[C@@H](n2cc(Br)c3c(N)ncnc32)[C@H](O)[C@@H]1O | -1.9% (inactive) | 
OCC1OC(n2cnc3c(NO)ncnc32)C(O)C1O (stereo not given) |  | 3.83 µM (active)
O=C(Nc1ncnc2c1ncn2[C@@H]1O[C@@H]2COP(=O)(O)O[C@H]2[C@H]1O)c1ccccc1 | 20.2% (inactive) | 
COc1cc2c(NC3CCN(C)CC3)nc(N3CCCN(C)CC3)nc2cc1OCCCCN |  | 21.5 µM (active)
COc1cc2nc(N3CCN(C)CC3)nc(NC3CCCCC3)c2cc1OC |  | 27.1 µM (active)
O=c1[nH]cnc2c1ncn2C1O[C@H](CO)[C@@H](O)[C@H]1O (stereo not given in full) | 19.8% (inactive) | 
CCCCC#Cc1nc(NC)c2ncn([C@@H]3O[C@@H](CO)[C@H](O)[C@H]3O)c2n1 | 16.7% (inactive) | 
CCCC(=O)Nc1ncnc2c1ncn2[C@@H]1O[C@@H]2COP(=O)(O)O[C@H]2[C@H]1OC(=O)CCC | 16.8% (inactive) | 
C=C1O[C@@](CO)(n2cnc3c(N)ncnc32)[C@H](O)[C@@H]1O | -25.4% (inactive) | 
COc1cc2c(NC3CCN(CC4CCCCC4)CC3)nc(N3CCCN(C)CC3)nc2cc1OCCCN1CCCCC1 |  | 21.5 µM (active)
OC[C@@H]1O[C@@H](n2cnc3c(N[C@H]4CCC[C@@H]4O)ncnc32)[C@H](O)[C@H]1O | -5.43% (inactive) | 
COc1cc2nc(NC3CCN(C)CC3)nc(NC3CCN(C)CC3)c2cc1OC |  | 27.1 µM (active)
